Compound activity (PubChem BioAssay)
Rows were chosen to be rich in hits. Some 4.7% of all compounds tested hit in one or more screens of this group.
TRHR ag: agonists of human TRH receptor; P34981; TRHR cells, calcium flux fluo-8, FDSS agonist mode; activation, % at 2 µM; actives 0.18% (n = 360,000); also: 0% is about no effect
Target sequence (P34981 whole entry, looked up): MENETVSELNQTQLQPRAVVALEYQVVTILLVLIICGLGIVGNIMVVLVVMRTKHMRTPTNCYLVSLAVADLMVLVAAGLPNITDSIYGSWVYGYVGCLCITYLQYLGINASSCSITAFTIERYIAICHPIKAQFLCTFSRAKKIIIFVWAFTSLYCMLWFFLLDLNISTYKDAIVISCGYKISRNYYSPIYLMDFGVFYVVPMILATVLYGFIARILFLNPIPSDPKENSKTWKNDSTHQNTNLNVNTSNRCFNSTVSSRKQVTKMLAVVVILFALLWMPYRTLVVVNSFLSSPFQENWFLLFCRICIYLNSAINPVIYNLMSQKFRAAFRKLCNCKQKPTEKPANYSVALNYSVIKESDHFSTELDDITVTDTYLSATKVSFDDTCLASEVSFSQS
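TRHR-expressing cells, plated overnight in medium with 10% serum, were loaded with fluo-8 calcium dye at room temperature. After a 10 s baseline, library compound was pin-added and calcium release was recorded kinetically (ex 480/em 530) as agonist response.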
TRHR PAM: TRH receptor (human) allosteric enhancement | P34981 | TRHR cells, fluo-8 calcium fluorescence, EC20 TRH enhancement | enhancement, % at 2 µM | actives 0.66% (n = 360,000) | AID 493056; in the data active = enhancement above about 30%; also: 0% is about no effect
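Enhancer read-out: after compound pinning and an initial kinetic agonist-mode read, an EC20 of TRH (10 nM final) was injected and fluo-8 calcium signal (Ex 480/Em 530) followed at 1 s/cycle for 100 cycles in TRHR-expressing cells.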
D1 antagonist: antagonists of human D1 dopamine receptor; actives 3.2% (n = 360,000); AID 504652; activity change, negative = inhibition, % at 10 µM; HEK293 TREx D1 cells, calcium flux, dopamine EC80; active compounds read low; in the data active = activity change below about -30%; also: % is scaled to controls: 0 for no effect and ±100 for the full control effect
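Antagonism measured as reduced calcium response to an EC80 dopamine addition following 180 s compound pre-read; cells were inducible HEK293 Trex D1 plated overnight at 30 C, read kinetically at 1 cycle/sec.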
D1 ag: activates the human D1 dopamine receptor | P21728 | actives 1% (n = 360,000) | HEK293 T-REx D1 cells, calcium flux, agonist mode | activation, % at 2 µM; also: 0% is about no effect
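Inducible HEK293 T-REx D1 cells, force-coupled to calcium signalling, were plated at 4000 cells/well with tetracycline and held overnight at 30 C. After no-wash calcium dye loading, compound-evoked calcium rise over 180 s flagged agonists.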
D1 potentiator: human D1 dopamine receptor positive modulation. P21728. HEK293 TREx D1 cells, calcium flux, dopamine EC20 potentiation. potentiation, % at 10 µM. actives 0.036% (n = 360,000). AID 504651; in the data active = potentiation above about 30%; also: 0% is about no effect
Numbers without * were called inactive; ! = not confirmed by another sample. Rule as the data show it, unless noted: active = activation above about 30%; inactive = the rest.

Results for COC(=O)c1cc(OC)c(OC)cc1NC(=S)NC(=O)c1ccco1 ?
TRHR ag: 1; TRHR PAM: -4; D1 antagonist: -38*; D1 ag: 0; D1 potentiator: -4

Results for FC(F)(F)c1cccc(NC(=S)NCc2ccc(Cl)cc2)c1 ?
TRHR ag: 3; TRHR PAM: -2; D1 antagonist: -51*; D1 ag: 24; D1 potentiator: -8

What do the screens show for `COc1ccccc1NC(=O)c1ccc(S(=O)(=O)N2CCCC2)cc1`?
TRHR ag: 0; TRHR PAM: -4; D1 antagonist: -1; D1 ag: 2; D1 potentiator: 1

Results for CC(C)c1ccc(OCc2ccc(C(=O)N(C)C)o2)cc1 ?
TRHR ag: 0; TRHR PAM: 0; D1 antagonist: -32*; D1 ag: 10; D1 potentiator: -3

What do the screens show for `CCCS(=O)(=O)N1CC(=O)N(c2ccc(C)cc2)C(C)(C(=O)NC2CCCCCC2)C1` (stereo not given)?
TRHR ag: -1; TRHR PAM: 2; D1 antagonist: -1; D1 ag: -2; D1 potentiator: 0

How did O=C(CSc1ccccc1C(=O)O)NC1CCCCCC1 do in these assays?
TRHR ag: 0; TRHR PAM: -2; D1 antagonist: -39*; D1 ag: 2; D1 potentiator: -5

Results for Cc1cccc(CS(=O)(=O)c2ncc(Cl)c(C(=O)Nc3c(C)cccc3C)n2)c1 ?
TRHR ag: 1; TRHR PAM: -17; D1 antagonist: -32*; D1 ag: 2; D1 potentiator: -5

What do the screens show for `Cn1c(CNC(=O)c2ccccc2)nnc1SCC(=O)Nc1nccs1`?
TRHR ag: 0; TRHR PAM: -1; D1 antagonist: -7; D1 ag: 2; D1 potentiator: -4

How did Cc1ccc(C)c(NC(=O)CSc2ccc(-c3cccs3)nn2)c1 do in these assays?
TRHR ag: 0; TRHR PAM: 22; D1 antagonist: -81*; D1 ag: 1; D1 potentiator: -7

Results for O=C(COC(=O)CNC(=O)c1ccccc1)Nc1cc(C(F)(F)F)ccc1Cl ?
TRHR ag: 1; TRHR PAM: -1; D1 antagonist: 5; D1 ag: 0; D1 potentiator: 2

Results for Cc1cccc(NC(=O)CSC2=NN3CCCC(=O)N=C3S2)c1C ?
TRHR ag: 1; TRHR PAM: -3; D1 antagonist: -33*; D1 ag: 1; D1 potentiator: -8

Results for COC(=O)[C@@]12CCCN1[C@H](c1ccc(-c3ccc(F)cc3)cc1)[C@H]1C(=O)N(C)C(=O)[C@H]12 ?
TRHR ag: -1; TRHR PAM: -3; D1 antagonist: -44*; D1 ag: 3; D1 potentiator: -2

How did COC(=O)c1ccc(NC(=O)CC2C(=O)N(c3ccccc3)C(=O)N2Cc2cccs2)cc1 (stereo not given) do in these assays?
TRHR ag: 0; TRHR PAM: 2; D1 antagonist: -13; D1 ag: 0; D1 potentiator: -5

What do the screens show for `O=C(Nc1ccc(F)cc1)c1ccc2c(=O)n3c(nc2c1)CCCCC3`?
TRHR ag: 0; TRHR PAM: -14; D1 antagonist: -6; D1 ag: 4; D1 potentiator: -11

Results for COc1ccc(S(=O)(=O)N(CCc2ccccc2)CC(=O)N2CCOCC2)cc1 ?
TRHR ag: -1; TRHR PAM: 1; D1 antagonist: -74*; D1 ag: 1; D1 potentiator: -4

How did COc1ccc(NC(=O)CN2C(=O)COc3ccc(S(=O)(=O)N4CCCCC4)cc32)cc1Cl do in these assays?
TRHR ag: 0; TRHR PAM: 4; D1 antagonist: -6; D1 ag: 2; D1 potentiator: -3

What do the screens show for `COc1ccccc1N1CCN(CCCNC(=O)c2cnn(-c3cccc(Cl)c3)c2C2CCN(C(=O)OC(C)(C)C)CC2)CC1`?
TRHR ag: 1; TRHR PAM: 12; D1 antagonist: -31*; D1 ag: 10; D1 potentiator: -5

How did COc1cccc(N2CC34C=CC(O3)C(C(=O)O)C4C2=O)c1 (stereo not given) do in these assays?
TRHR ag: 1; TRHR PAM: -2; D1 antagonist: -42*; D1 ag: 0; D1 potentiator: 0

Results for CCc1ccc(NCc2cc3cc4c(cc3n(CC(=O)Nc3ccc(F)cc3)c2=O)OCCO4)cc1 ?
TRHR ag: 9; TRHR PAM: 5; D1 antagonist: -9; D1 ag: 9; D1 potentiator: -2

What do the screens show for `CCC(Sc1nc2ccncc2[nH]1)C(=O)Nc1cc(Cl)ccc1C` (stereo not given)?
TRHR ag: 0; TRHR PAM: 4; D1 antagonist: -44*!; D1 ag: 6; D1 potentiator: -5

How did NC(=O)c1ccc(C(=O)N/N=C/c2cccc(Oc3ccccc3)c2)cc1 do in these assays?
TRHR ag: 1; TRHR PAM: 36*; D1 antagonist: 22; D1 ag: 4; D1 potentiator: 3

What do the screens show for `CCc1ccccc1NC(=O)Cn1c(=O)n(-c2ccc(C)c(C)c2)c(=O)c2oc3ccccc3c21`?
TRHR ag: 0; TRHR PAM: 1; D1 antagonist: 15; D1 ag: 1; D1 potentiator: 0

Results for Cc1ccc(S(=O)(=O)N2CCN(C(=O)CSc3ccc(Cl)cc3)CC2)cc1 ?
TRHR ag: 0; TRHR PAM: -1; D1 antagonist: -17; D1 ag: 1; D1 potentiator: -4

Results for O=C(NNC(=O)c1ccccc1O)c1ccc(Cl)c(S(=O)(=O)N2CCc3ccccc32)c1 ?
TRHR ag: 0; TRHR PAM: -6; D1 antagonist: -33*; D1 ag: 9; D1 potentiator: 1

Results for Cc1ccc(S(=O)(=O)Nc2cnc3ccccc3c2)cc1 ?
TRHR ag: 1; TRHR PAM: 7; D1 antagonist: -3; D1 ag: 9; D1 potentiator: 3

How did CCCSc1nsc(NC(=O)Nc2ccc(F)cc2F)n1 do in these assays?
TRHR ag: 0; TRHR PAM: 16; D1 antagonist: -60*; D1 ag: 33*; D1 potentiator: -8

What do the screens show for `COc1cccc(NS(=O)(=O)c2ccc3c(c2)NC(=O)C(C)S3)c1` (stereo not given)?
TRHR ag: 0; TRHR PAM: -5; D1 antagonist: 0; D1 ag: 13; D1 potentiator: 7

What do the screens show for `Cc1cccc(N2CCN(C(=O)c3ccc4c(Cl)c5c(nc4c3)CCCC5)CC2)c1C`?
TRHR ag: 0; TRHR PAM: 0; D1 antagonist: 4; D1 ag: 2; D1 potentiator: 6

How did COc1ccc(S(=O)(=O)c2nnn(-c3cc(Cl)c(OC)cc3OC)c2C)cc1 do in these assays?
TRHR ag: 5; TRHR PAM: 10; D1 antagonist: 7; D1 ag: 61*; D1 potentiator: -4

Results for O=C(NCCN1CCCCC1)c1ccc(Cn2c(SCc3cccc(F)c3)nc3cccnc32)cc1 ?
TRHR ag: 0; TRHR PAM: -2; D1 antagonist: -18; D1 ag: 2; D1 potentiator: -2
